Results from PubChem BioAssay (NCI).
The panel holds about 79,000 compounds, 15% with a hit somewhere; the sample as a whole holds those more often. Unmarked numbers belong to inactive results. Calls of active or inactive are those of the source. Cut-off read from the data, not from the text of the source: active = growth inhibition above about 70%; inactive = the rest. Where a SMILES comes first, the peptide text is derived from it. [ ]: non-standard residue; d: D form. The star is where a group is joined. Hyp = O=C(O)[CH]1C[CH](O)CN1; Cbz = O=C(OCc1ccccc1)*

Key:
[1] = NCI Yeast Anticancer Drug Screen. Data for the rad50 strain (AID 155);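 note: 0% = growth of vehicle-only cultures of the same strain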; conditions: S. cerevisiae rad50 strain growth inhibition; at 50.0 µM; stronger effect = higher value
In short: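 Yeast carrying a defined DNA repair defect were exposed to test compounds, and growth was compared with vehicle-treated controls to give percent inhibition.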

[2] = NCI Yeast Anticancer Drug Screen. Data for the mec2-1 strain (AID 157); conditions: S. cerevisiae mec2-1 strain, at 50.0 µM, stronger effect = higher value
In short: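 mec2-1 yeast strain, carrying an alteration in DNA damage repair or cell cycle control, was exposed to compounds; growth inhibition was measured relative to vehicle-treated controls.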

[3] = NCI Yeast Anticancer Drug Screen. Data for the sgs1 mgt1 strain (AID 161);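 note: 0% = growth of cultures given vehicle only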; conditions: S. cerevisiae sgs1 mgt1 strain, at 50.0 µM, stronger effect = higher value
In short: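 Percent growth inhibition was derived by comparing compound-exposed mutant yeast with vehicle-exposed cultures. The strain carries alterations in DNA damage repair.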

[4] = NCI Yeast Anticancer Drug Screen. Data for the cln2 rad14 strain (AID 165);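 note: 0% = growth equal to vehicle treated cultures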; conditions: S. cerevisiae cln2 rad14 strain, at 50.0 µM, stronger effect = higher value
In short: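 Yeast carrying cln2 and rad14 alterations (cell cycle control and DNA damage repair) were exposed to compounds. Growth inhibition was measured against vehicle-treated controls.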

[5] = NCI Yeast Anticancer Drug Screen. Data for the bub3 strain (AID 167); conditions: S. cerevisiae bub3 mutant strain, at 50.0 µM, stronger effect = higher value
In short: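 Compounds were applied to a genetically altered yeast strain carrying a cell-cycle control defect. Growth inhibition was scored against vehicle-treated controls.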

[6] = NCI Yeast Anticancer Drug Screen. Data for the mlh1 rad18 strain (AID 175); conditions: S. cerevisiae mlh1 rad18 strain growth inhibition; at 50.0 µM; stronger effect = higher value
In short: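 Growth inhibition of the yeast strain was measured after compound exposure and expressed relative to vehicle-treated controls. The strain carries defined defects in DNA damage repair.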

O=[N+]([O-])c1cccc(N=Cc2ccc(Cl)cc2)c1
growth inhibition [1]: -29.9%
growth inhibition [2]: -17.8%
growth inhibition [3]: -62.5%
growth inhibition [4]: -0.7%
growth inhibition [5]: -0.05%
growth inhibition [6]: -11.1%

CN1CCCNCCN(CCc2ccccn2)CCCN(C)CC1
growth inhibition [1]: 2.75%
growth inhibition [2]: -1.5%
growth inhibition [3]: -12.5%
growth inhibition [4]: -7.75%
growth inhibition [5]: 0.15%
growth inhibition [6]: 6.65%

N#CC1OC1c1ccccn1 (stereo not drawn)
growth inhibition [1]: -6.25%
growth inhibition [2]: 7.05%
growth inhibition [3]: -12.3%
growth inhibition [4]: 9.05%
growth inhibition [5]: 5.35%
growth inhibition [6]: -21.6%

CCCC1(c2ccccc2)SCC(=O)NC1=O (stereo not drawn)
growth inhibition [1]: 31.3%
growth inhibition [2]: -0.2%
growth inhibition [3]: -16.6%
growth inhibition [4]: -25.6%
growth inhibition [5]: -14.2%
growth inhibition [6]: -25.9%

CCC(=O)Cc1cnccn1
growth inhibition [1]: -47.1%
growth inhibition [2]: -32.5%
growth inhibition [3]: -12.3%
growth inhibition [4]: -10.1%
growth inhibition [5]: -9.15%
growth inhibition [6]: -12.4%

CCCCCCC(/C=C/c1ccc(Cl)c(Cl)c1)=N\Nc1ccccc1
growth inhibition [1]: 3.55%
growth inhibition [2]: -15.9%
growth inhibition [3]: 14.8%
growth inhibition [4]: -19.7%
growth inhibition [5]: -4.3%
growth inhibition [6]: -12.3%

Cc1ccc(S(=O)(=O)N/N=C/C(C)C)cc1
growth inhibition [1]: 14.2%
growth inhibition [2]: -15.6%
growth inhibition [3]: 4.75%
growth inhibition [4]: 17.8%
growth inhibition [5]: -14.8%
growth inhibition [6]: 24.2%

Nc1ccc(S(=O)(=O)NO)cc1
growth inhibition [1]: -12.1%
growth inhibition [2]: -3.95%
growth inhibition [3]: -2.55%
growth inhibition [4]: -27.1%
growth inhibition [5]: -2.2%
growth inhibition [6]: 11.3%

CC(O)(C(=O)c1ccccc1)c1ccccc1 (stereo not drawn)
growth inhibition [1]: -16.4%
growth inhibition [2]: -25.1%
growth inhibition [3]: -16.4%
growth inhibition [4]: -8.15%
growth inhibition [5]: -18.4%
growth inhibition [6]: 0.6%

OCCN(CCO)c1ncnc2c1ncn2CCc1ccccc1
growth inhibition [1]: 13.6%
growth inhibition [2]: -0.25%
growth inhibition [3]: 16.2%
growth inhibition [4]: -16%
growth inhibition [5]: 4.1%
growth inhibition [6]: -2.25%

C=CC(C)(C)c1c(OC(C)=O)cc2oc3c(OC(C)=O)c(OC(C)=O)cc(CC=C(C)C)c3c(=O)c2c1O
growth inhibition [1]: 34%
growth inhibition [2]: 12.3%
growth inhibition [3]: 11.2%
growth inhibition [4]: 7.35%
growth inhibition [5]: -5.85%
growth inhibition [6]: -0.55%

CCCC(NC(=O)CN)C(=O)O (stereo not drawn)
growth inhibition [1]: 14.8%
growth inhibition [2]: 19.1%
growth inhibition [3]: 2%
growth inhibition [4]: -50%
growth inhibition [5]: -29.4%
growth inhibition [6]: 6.5%

c1ccc(C2OC(c3ccccc3)c3ccccc32)cc1 (stereo not drawn)
growth inhibition [1]: 7.55%
growth inhibition [2]: -6.8%
growth inhibition [3]: 12.4%
growth inhibition [4]: -2.05%
growth inhibition [5]: 24.1%
growth inhibition [6]: 12.2%

COc1cc(C2NC(=O)C(C)(C)O2)cc(OC)c1OC (stereo not drawn)
growth inhibition [1]: -2.05%
growth inhibition [2]: -9.85%
growth inhibition [3]: -8.75%
growth inhibition [4]: -17.8%
growth inhibition [5]: 4.8%
growth inhibition [6]: -37%

COC(=O)C1=C(C)N(NC(=O)c2ccccc2)C2(O)CCCC(=O)C12C (stereo not drawn)
growth inhibition [1]: 20.2%
growth inhibition [2]: 2.2%
growth inhibition [3]: 17.8%
growth inhibition [4]: -29.6%
growth inhibition [5]: -6.05%
growth inhibition [6]: 23.9%

OC(C1COCO1)C1OCOC1C1COCO1 (stereo not drawn)
growth inhibition [1]: 21.6%
growth inhibition [2]: 9.45%
growth inhibition [3]: 3.2%
growth inhibition [4]: 3.55%
growth inhibition [5]: -11.2%
growth inhibition [6]: 6.15%

CN(C)C(=S)N(C(=S)N(C)C)c1ccc(Cl)cc1
growth inhibition [1]: -7.9%
growth inhibition [2]: -11.8%
growth inhibition [3]: -7.15%
growth inhibition [4]: -4.1%
growth inhibition [5]: 3.1%
growth inhibition [6]: -17.8%

Nc1nc2c(-c3ccc([N+](=O)[O-])cc3)nnn2c2cccc(Cl)c12
growth inhibition [1]: -9.7%
growth inhibition [2]: -15.8%
growth inhibition [3]: -18.4%
growth inhibition [4]: 4.85%
growth inhibition [5]: -32.5%
growth inhibition [6]: -14.7%

C/C(=C\O[Si](C)(C)C)c1ccccc1
growth inhibition [1]: 37.6%
growth inhibition [2]: 23.9%
growth inhibition [3]: 12.4%
growth inhibition [4]: 7.6%
growth inhibition [5]: -11.2%
growth inhibition [6]: 41.1%

CCN(CC)CCOC(=O)c1ccc(N=Nc2cc(NC(C)=O)ccc2O)cc1
growth inhibition [1]: 3.35%
growth inhibition [2]: -3.7%
growth inhibition [3]: -0.7%
growth inhibition [4]: 4.15%
growth inhibition [5]: 2.35%
growth inhibition [6]: 5.05%

O=Cc1c(O)nc[nH]c1=O
growth inhibition [1]: -23.9%
growth inhibition [2]: -27.9%
growth inhibition [3]: -4.15%
growth inhibition [4]: 6.75%
growth inhibition [5]: -13.4%
growth inhibition [6]: -7.7%

COC(=O)C(Cc1nc2ccccc2[nH]c1=O)/C(=N\NC(C)(C)C)C(=O)Nc1c(C)cc(Br)cc1C (stereo not drawn)
growth inhibition [1]: 17.2%
growth inhibition [2]: -4.55%
growth inhibition [3]: 5.9%
growth inhibition [4]: -35.8%
growth inhibition [5]: 3.7%
growth inhibition [6]: -3%

O=C(Cc1ccccc1)NN1C(=O)/C(=C\c2cccc(O)c2)SC1=Nc1ccccc1
growth inhibition [1]: -11%
growth inhibition [2]: -18.9%
growth inhibition [3]: -6%
growth inhibition [4]: 5.9%
growth inhibition [5]: -45.3%
growth inhibition [6]: -16.9%

COc1ccc(C(O)c2ccc(OC)cc2)cc1
growth inhibition [1]: -10.8%
growth inhibition [2]: -16.6%
growth inhibition [3]: -23.9%
growth inhibition [4]: 10.1%
growth inhibition [5]: -22.3%
growth inhibition [6]: -7.6%

CC(C)NCCC(O)c1cc2ccccc2o1 (stereo not drawn)
growth inhibition [1]: -12.8%
growth inhibition [2]: -4%
growth inhibition [3]: -17.6%
growth inhibition [4]: -7.1%
growth inhibition [5]: -35.5%
growth inhibition [6]: 5.15%

N#CC1(NC2CCCCC2)CCN(Cc2ccccc2)CC1
growth inhibition [1]: -5.5%
growth inhibition [2]: -11.9%
growth inhibition [3]: -6.1%
growth inhibition [4]: 4.1%
growth inhibition [5]: -7.5%
growth inhibition [6]: -1.75%

C[CH2][Sn]([CH2]C)([O]C(=O)c1cccc(F)c1)[O][Sn]([CH2]C)([CH2]C)[O]C(=O)c1cccc(F)c1
growth inhibition [1]: 31.4%
growth inhibition [2]: 3.3%
growth inhibition [3]: 5.85%
growth inhibition [4]: 16.4%
growth inhibition [5]: 13.6%
growth inhibition [6]: 0.45%

CC12C=CC(=O)C=C1CCC1C2C(O)CC2(C)/C(=C\CO)CCC12 (stereo not drawn)
growth inhibition [1]: -4.05%
growth inhibition [2]: -1.75%
growth inhibition [3]: 6.55%
growth inhibition [4]: -15.8%
growth inhibition [5]: 60.2%
growth inhibition [6]: -3.35%

C/C=C/C=C/C(=O)OCC
growth inhibition [1]: 31.8%
growth inhibition [2]: -2.25%
growth inhibition [3]: -16.4%
growth inhibition [4]: -2.4%
growth inhibition [5]: 15.2%
growth inhibition [6]: 14.3%

O=C(NC/C=C/Br)NC1CCNc2ccccc21 (stereo not drawn)
growth inhibition [1]: -14.2%
growth inhibition [2]: -27.4%
growth inhibition [3]: 22.1%
growth inhibition [4]: 28.6%
growth inhibition [5]: 20.2%
growth inhibition [6]: 23%

O=C(O)c1cc(=O)c2[nH]c3ccccc3c2s1
growth inhibition [1]: -5.2%
growth inhibition [2]: -17.9%
growth inhibition [3]: -19.5%
growth inhibition [4]: 9.55%
growth inhibition [5]: -22.6%
growth inhibition [6]: 7.95%

O=C(c1ccccc1)C1C(C(=O)c2ccccc2)C1c1ccccc1 (stereo not drawn)
growth inhibition [1]: -11.3%
growth inhibition [2]: -4.45%
growth inhibition [3]: 21.3%
growth inhibition [4]: 3.4%
growth inhibition [5]: 31.3%
growth inhibition [6]: -16.1%

NC(=O)CNC(=O)C1CC(O)CN1C(=O)C1CCCN1C(=O)OCc1ccccc1 (stereo not drawn) (Cbz-Pro-[Hyp]-Gly-NH2; configuration not given here)
growth inhibition [1]: -3.9%
growth inhibition [2]: 1.1%
growth inhibition [3]: 1.55%
growth inhibition [4]: 4.15%
growth inhibition [5]: 9.45%
growth inhibition [6]: 2.2%

CC(=O)c1ccc(C2CCC[C@H]2c2ccc(C(C)=O)cc2)cc1 (stereo partly drawn)
growth inhibition [1]: 4.15%
growth inhibition [2]: -1.55%
growth inhibition [3]: 1.75%
growth inhibition [4]: -40.2%
growth inhibition [5]: 9.3%
growth inhibition [6]: -16.4%

O=C(O)c1ccc(/C=N\N(CCO)C2=NCCN2)cc1
growth inhibition [1]: 0%
growth inhibition [2]: -4%
growth inhibition [3]: -23.8%
growth inhibition [4]: -31.5%
growth inhibition [5]: -0.35%
growth inhibition [6]: 6.4%

CCOc1c(N=Nc2cccc([N+](=O)[O-])c2)c(C)nn1C(N)=S
growth inhibition [1]: -42.2%
growth inhibition [2]: -34.1%
growth inhibition [3]: -7.85%
growth inhibition [4]: -28.9%
growth inhibition [5]: -3.35%
growth inhibition [6]: -16%

N/C(=N\OC(=O)NC(Cl)=C(Cl)Cl)c1ccc(Cl)cc1
growth inhibition [1]: -18.9%
growth inhibition [2]: -34.4%
growth inhibition [3]: 7.4%
growth inhibition [4]: 16.7%
growth inhibition [5]: -13.9%
growth inhibition [6]: -7.95%

O=[N+]([O-])c1cc2c(c3nonc13)OCCCCO2
growth inhibition [1]: 5.95%
growth inhibition [2]: 25.5%
growth inhibition [3]: 47.4%
growth inhibition [4]: 23.2%
growth inhibition [5]: 23.7%
growth inhibition [6]: 77% (active)
